Shown are actives, neighbours in structure and some others; about 11% of the full set was active somewhere.
ALDH1A1 block: qHTS Assay for Inhibitors of Aldehyde Dehydrogenase 1 (ALDH1A1); Aldehyde dehydrogenase 1A1 (Homo sapiens), P00352; Purified ALDH1A1, NADH fluorescence, propionaldehyde substrate; Potency, µM (highest dose often 75.3 µM), for inactives: top-dose activity, negative = inhibition, most hits filed as inhibitors; 220,000 compounds, 7.3% hits;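 also: potency is read from the fitted curve at half-maximal effect; plate controls were no enzyme wells and a reference inhibitor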
PNC assembly inh: High Content Assay for Compounds that inhibit the Assembly of the Perinucleolar Compartment. 140,000 compounds, 3.1% hits. AID 2417, 2010. PC3M PTB-GFP, PNC prevalence imaging, 16 h; hits give low values. activity change (PNC), negative = inhibition, % at 10 µM;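 active = readout at or below -70, meaning at least 70% loss of cells showing the perinucleolar compartment, a nuclear body marking cancer cells; inconclusive = readout between -30 and a set limit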;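 also: plate controls were DMSO wells for no effect and camptothecin positive control wells for full effect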
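Compounds are pinned in duplicate onto adhered PC3M cells stably expressing GFP-tagged PTB and incubated 16 h at 37 C. Cells are then fixed, nuclei stained with Hoechst, and PNC-positive cells counted.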
HPGD inh: qHTS Assay for Inhibitors of HPGD (15-Hydroxyprostaglandin Dehydrogenase); 15-hydroxyprostaglandin dehydrogenase [NAD(+)] (Homo sapiens), P15428; purified HPGD, NADH fluorescence kinetic, PGE2 substrate; Potency, µM, for the others: top-dose activity change, negative = inhibition, usual class: inhibitors; 150,000 compounds, 4.3% hits; also: potency is read from the fitted curve at half-maximal effect
Target sequence (P15428 whole entry, looked up): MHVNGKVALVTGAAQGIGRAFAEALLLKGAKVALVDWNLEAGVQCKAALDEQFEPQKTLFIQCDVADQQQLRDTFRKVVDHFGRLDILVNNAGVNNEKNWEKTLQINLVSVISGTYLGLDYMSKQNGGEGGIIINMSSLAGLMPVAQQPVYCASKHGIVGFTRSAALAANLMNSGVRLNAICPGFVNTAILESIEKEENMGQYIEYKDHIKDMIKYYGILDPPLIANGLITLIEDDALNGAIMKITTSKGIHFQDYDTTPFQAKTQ
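20 nM HPGD preincubated 15 min at room temperature with compound in 50 mM Tris-HCl pH 8, 0.01% Tween 20. Started with 1 mM NAD+ and 30 uM prostaglandin E2; NADH fluorescence (360/450 nm) read 5 times over 30-s intervals, last minus first.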
* marks the source's active call; other numbers are inactive results; i = inactive; ? = inconclusive; . = no result shown; [ ] = another dose, or the depositor's remark. Unless noted, calls follow the shape of the dose curve; as a rule, active = well fitted inhibition curve with a large enough effect (not every such curve was filed as active); inconclusive = small, poorly fitted or top-dose-only effect, or another doubt; inactive = no such curve, though single readings can be large or run the other way. Unless noted, % is scaled to controls: 0 for no effect and ±100 for the full control effect.

SMILES	ALDH1A1 block	PNC assembly inh	HPGD inh
c1cnc(Oc2ccc(-c3nnco3)cc2)cn1	4%	2	-8%
CC(=O)OC(C(=O)NC1CCCCC1)c1cccc(C)c1 (stereo not drawn)	-10%	22	1%
CS(=O)(=O)c1ccc(N2CCOCC2)c(S(C)(=O)=O)c1	6%	-107*	-12%
Cc1onc(-c2c(F)cccc2Cl)c1C(=O)O/N=C(\N)c1ccc([N+](=O)[O-])o1	7.9µM*	.	.
CCOc1ccccc1-c1nc2c(C(C)(C)C)nn(C)c2c(=O)[nH]1	10%	.	.
CCOC(=O)N1CC=C2C(C#N)=C(N)C(C#N)(C#N)[C@H](c3cccs3)C2C1 (stereo partly drawn)	-6%	-100*	-12%
Cc1c(NC(=O)CSc2ccccc2C(=O)Nc2cccnc2)c(=O)n(-c2ccccc2)n1C	18%	-9	-1%
CCCNC(=O)NC(=O)COC(=O)c1ccc(S(=O)(=O)N(C)c2ccccc2OC)cc1	13µM*	.	.
Cc1noc(NS(=O)(=O)c2ccc(N/C=C\C(=O)c3cccc4ccccc34)cc2)c1C	4µM*	.	.
Cc1ccc(S(=O)(=O)NC(CC(C)C)C(=O)NCc2ccco2)cc1 (stereo not drawn)	-5%	?	-3%
COc1cccc(NC(=O)CSCc2n[nH]c(=O)[nH]2)c1	1%	?	1%
CC(C)OCCCNC(=O)c1sc(=S)n(C)c1N	-96%	22	28µM*
CCCCN1C=CC(=C2C(=O)c3ccccc3C2=O)C=C1	2.8µM*	.	.
O=C(Cn1cc(C(F)(F)F)ccc1=O)N/N=C/c1ccccc1	17%	.	.
C=CCNC(=O)C1(c2ccccc2)CC1(Cl)Cl (stereo not drawn)	-7%	-18	-6%
O=C(Cn1[nH]c(=O)c2ccccc2c1=O)OCC(=O)N1CCCc2ccccc21	4%	-97*	-11%
C=C(C)C(O)/C=C/c1ccccc1OC (stereo not drawn)	16%[13.5 µM]	.	.
Cn1ncc2c(Nc3ccccc3Br)ncnc21	-4%	11	-10%
CC(C(=O)Nc1ccccc1)N(c1cccc(Cl)c1)S(C)(=O)=O (stereo not drawn)	7%	.	.
CCn1c(C)nc2cc(S(=O)(=O)N3CCCC3)ccc21	-5%	?	-5%
O=C1c2ccccc2C(=O)N1CSc1nnc(Nc2ccccc2F)s1	7.1µM*	65	-19%
Cc1ccc(C(=O)C(C)OC(=O)c2n[nH]c(=O)c3ccccc23)cc1 (stereo not drawn)	16%	-8	14µM*
O=C(NCCNc1ccc([N+](=O)[O-])cc1C(F)(F)F)c1cccc(F)c1	?	?	-7%
CCCCCCCC/C=C\CCCCCCCC(N)=O	4%	.	-8%
CC(=O)N1N=C(c2ccc(C)c([N+](=O)[O-])c2)OC1(C)C	1%	.	.
SMILES	ALDH1A1 block	PNC assembly inh	HPGD inh
COCCNC(=O)c1csc2c1CCCC2	-8%	?	16µM*
Cc1ccc2c(Cl)cc(Cl)c(OCC(=O)Nc3ccc(C)c(S(=O)(=O)N(C)C)c3)c2n1	?	?	-7%
Cn1cccc1C(=O)N1CCC2(CC1)CCN(C(c1ccccc1)c1ccccc1)CC2	-1%	.	-1%
Cc1ccc2nc(-c3ccccc3)c(CC(=O)O)c(C(=O)O)c2c1	14%	.	.
CCCn1c(-c2ccc(F)cc2)nc2c(NCCN(C(C)C)C(C)C)nc(C)nc21	?	.	-28%
Cc1ccc(C(C(=O)NC2CCCCC2)N2CCN(C(=O)c3ccco3)CC2)cc1 (stereo not drawn)	-7%	69	-4%
Cc1ccc(C(=O)C(C)N2C(=O)NC(C)(c3ccccc3)C2=O)cc1 (stereo not drawn)	-1%	.	.
CCCCc1ccc(-n2nnnc2SCC(=O)Nc2cc(OC)c([N+](=O)[O-])cc2C)cc1	?	-4	-18%
O=[N+]([O-])c1cc(/C=N/O)ccc1N1CCCC1	11µM*	.	.
CCOc1ccc(OCCCCN(C)C)cc1	?	0	-5%
O=C(CSc1nc2ccccc2n1-c1ccccc1)Nc1ncc(Cl)cc1Cl	2%	-107*	-7%
NC(=O)C1CCN(C(=O)CCC(=O)c2ccc(Br)cc2)CC1	-4%	.	.
COc1c(C)cc(C(=O)C2CCCN(C(=O)/C=C/c3ccccn3)C2)cc1C (stereo not drawn)	14µM*	.	.
CNc1ccc(Br)cc(C(=O)/C=C/c2ccc3c(c2)OCO3)c1=O	6.3µM*	42	16µM*
CC1Cc2ccccc2N1C(=O)CN1C(=O)CN(C)C(=O)c2ccccc21 (stereo not drawn)	7%	?	-16%
COc1ccc(C(N)=S)cc1	-4%	0	-3%
CCN(CC)CCNC(=O)/C(=C/c1cn(C)c2ccccc12)NC(=O)c1ccc(OC)c(OC)c1	19%	.	.
Cc1cccc(-n2cnc(C(=O)N/N=C/c3ccccc3)c2)n1	8%	56	-8%
C/C=C/c1ccc(Oc2nnnn2-c2ccc(C(N)=O)cc2)c(OC)c1	-13%	3	-16%
O=C(COc1ccccc1)N1CCN(c2ncccn2)CC1	-4%	.	.
CCN(CC)S(=O)(=O)c1ccc(C(=O)N2CCCCC2)cc1	-15%	26	4µM*
CCCCC(=O)Nc1ccc(N2CCN(C(=O)CC)CC2)cc1	-1%	4	-17%
CC(=O)OC1CC2C(C)(C)C(O)CC(O)[C@@]2(C)C2CC[C@@]3(C)C(=CC(=O)OC3c3ccoc3)[C@]12C (stereo partly drawn)	?	.	20µM*
COC(=O)C1CCCCN1C(=O)CCc1nnc(CCc2c[nH]c3ccccc23)o1 (stereo not drawn)	22µM*	.	.
CCn1ncc2c(OCc3ccc(C#N)cc3)cc(C)nc21	10%	-7	-11%
SMILES	ALDH1A1 block	PNC assembly inh	HPGD inh
Cc1ccc2nc(SCC(=O)NCc3cccs3)c(C#N)cc2c1	7%	-25	-13%
CC1=C/C(=N\Nc2ccccc2[N+](=O)[O-])CC(C)(C)C1	-6%	-15	-3%
COc1ccccc1C(c1nnnn1CCc1ccccc1)N1CCCCCC1 (stereo not drawn)	-4%	-19	0%
O=C(N/N=C/c1cn(-c2ccccc2)nc1-c1cccs1)c1ccccc1F	?	35	-24%
CCC(=O)NC(=S)Nc1ccc(S(=O)(=O)NC(C)=O)cc1	10%	?	-4%
Cc1sc(NC(=O)C(C)C)c(C(=O)Nc2ccccc2)c1C	-3%	28	-3%
CCOC(=O)c1oc2ccccc2c1NC(=O)c1cccc(OC)c1OC	?	30	?
Cn1c(=S)[nH]c2cccnc21	5%	?	-7%
CC(C)c1ccc(/C=N/NC(=O)c2nnn(-c3nonc3N)c2CSC2=NCCS2)cc1	20µM*	28	-21%
O=C(CCCC(=O)OCC(Cl)=C(Cl)Cl)Nc1ccccc1	-4%	-18	25µM*
CCCN1C(=O)c2cc(C(=O)Nc3ccc(OC)cc3OC)ccc2C1Nc1ccc(OC)cc1OC (stereo not drawn)	25µM*	.	.
CCC(c1c(C)[nH]oc1=O)c1c(C)[nH]oc1=O	?	-2	-3%

Screens (PubChem BioAssay)
